Reference: paper PMC5700166

Experiments:
[1] = target: T1, GST-Nv-NF-kB (Ser allele) (Nematostella vectensis, UniProt A7UNT2 2-411); assay: protein-binding microarray (PBM); PBM: ~300 nM protein, 6 mM HEPES pH 7.8, 80 mM KCl, 0.5 mM EDTA, 0.5 mM EGTA, 6% glycerol, 35 ng/ul poly-dIdC, 1% milk, 1 h, room temperature; Ap Aiptasia and Nv Nematostella (sea anemones) / Co Capsaspora / Aq Amphimedon (sponge) / Dm Drosophila / Hu human; RHD is the Rel homology domain; high values mean tight binding; settings: dsDNA, one strand shown
T1 sequence: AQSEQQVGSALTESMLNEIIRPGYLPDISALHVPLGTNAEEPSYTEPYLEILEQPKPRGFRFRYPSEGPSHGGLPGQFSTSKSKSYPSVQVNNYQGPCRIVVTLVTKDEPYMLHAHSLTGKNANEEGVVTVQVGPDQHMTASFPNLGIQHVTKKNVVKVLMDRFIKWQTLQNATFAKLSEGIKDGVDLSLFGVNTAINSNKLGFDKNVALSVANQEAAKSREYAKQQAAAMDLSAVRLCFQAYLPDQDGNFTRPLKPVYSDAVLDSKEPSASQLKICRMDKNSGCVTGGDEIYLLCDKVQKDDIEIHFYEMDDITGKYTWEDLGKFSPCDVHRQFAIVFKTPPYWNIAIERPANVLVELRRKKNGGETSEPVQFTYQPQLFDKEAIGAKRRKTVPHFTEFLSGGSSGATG

GST-Hu-p50 = GST-Hu-p50 (Homo sapiens, UniProt P19838 7-356); assay: as above; settings: dsDNA, one strand shown
Sequence of GST-Hu-p50 (P19838 7-356): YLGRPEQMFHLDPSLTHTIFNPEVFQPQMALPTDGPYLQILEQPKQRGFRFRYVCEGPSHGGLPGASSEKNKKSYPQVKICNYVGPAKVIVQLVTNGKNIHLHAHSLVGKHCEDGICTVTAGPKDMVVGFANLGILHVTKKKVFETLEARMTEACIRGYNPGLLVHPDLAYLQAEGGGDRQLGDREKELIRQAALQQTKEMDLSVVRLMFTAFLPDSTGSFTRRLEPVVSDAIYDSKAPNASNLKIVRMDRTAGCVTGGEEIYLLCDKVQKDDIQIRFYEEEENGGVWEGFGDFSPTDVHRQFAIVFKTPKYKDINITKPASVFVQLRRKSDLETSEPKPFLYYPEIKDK

| Sequence | binding signal [1] [z-score] | binding signal (GST-Hu-p50) [z-score] |
| --- | --- | --- |
| CCGATTAACATCAGGGAGATACCTGATGTTAATCGGGTCTTGATTCGCTTGACGCTGCTG | 1.75 | 3.08 |
| CCGATTAACATCAGGCACCCCCCTGATGTTAATCGGGTCTTGATTCGCTTGACGCTGCTG | 3.18 | 4.38 |
| CCGATTAACATCACAGGGAAAAATGATGTTAATCGGGTCTTGATTCGCTTGACGCTGCTG | 5.18 | 3.13 |
| CCGATTAACATCATTATGGGAAATGATGTTAATCGGGTCTTGATTCGCTTGACGCTGCTG | 2.21 | 2.18 |
| CCGATTAACATCAAAAAACACCCTGATGTTAATCGGGTCTTGATTCGCTTGACGCTGCTG | 4.25 | 5.16 |
| CCGATTAACATCACGAGATTCCCTGATGTTAATCGGGTCTTGATTCGCTTGACGCTGCTG | 3.97 | 2.64 |
| CCGATTAACATCAGGGAATGCACTGATGTTAATCGGGTCTTGATTCGCTTGACGCTGCTG | 2.1 | 2.28 |
| CCGATTAACATCAGGAGACTCCCTGATGTTAATCGGGTCTTGATTCGCTTGACGCTGCTG | 1.61 | 1.93 |
| CCGATTAACATCAGGAACCCCCATGATGTTAATCGGGTCTTGATTCGCTTGACGCTGCTG | 4.62 | 5.23 |
| CCGATTAACATCAGGAACTACCCTGATGTTAATCGGGTCTTGATTCGCTTGACGCTGCTG | 2.02 | 2.58 |
| CCGATTAACATCAGGGATTTCTATGATGTTAATCGGGTCTTGATTCGCTTGACGCTGCTG | 3.11 | 3.37 |
| CCGATTAACATCAAACACTCCCCTGATGTTAATCGGGTCTTGATTCGCTTGACGCTGCTG | 4.23 | 3.6 |
| CCGATTAACATCAGGGGGTTAGATGATGTTAATCGGGTCTTGATTCGCTTGACGCTGCTG | 3.46 | 3.95 |
| CCGATTAACATCAGGGCTTTACCTGATGTTAATCGGGTCTTGATTCGCTTGACGCTGCTG | 1.71 | 2.02 |
